Compound activity: PubChem, National Center for Advancing Translational Sciences (NCATS)
Gal4-VP16 FLuc – VP16 counterscreen qHTS for inhibitors of ROR gamma transcriptional activity | Drosophila S2 Gal4-VP16 UAS-luciferase, luminescence, 20 h | Potency, µM (highest dose often 53.6 µM), without a hit: at the top dose activity, negative = inhibition, most hits filed as inhibitors | actives 3.5% (n = 310,000);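 further: Gal4-VP16 expression switched on by copper sulfate through the metallothionein promoter; nearly all actives have a fitted effect of over 50% in size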
RORgamma inh – qHTS for inhibitors of ROR gamma transcriptional activity. Nuclear receptor ROR-gamma (Mus musculus), P51450. Potency, µM (doses to about 53.6 µM), for the others: at the top dose activity change, negative = inhibition, actives largely listed as inhibitors. Drosophila S2 Gal4-RORgamma UAS-luciferase reporter, 20 h. actives 5.4% (n = 310,000). AID 2551, 2010; further: nearly all actives have a fitted effect of over 60% in size
Target sequence (P51450 whole entry, looked up, the tested form may be a part): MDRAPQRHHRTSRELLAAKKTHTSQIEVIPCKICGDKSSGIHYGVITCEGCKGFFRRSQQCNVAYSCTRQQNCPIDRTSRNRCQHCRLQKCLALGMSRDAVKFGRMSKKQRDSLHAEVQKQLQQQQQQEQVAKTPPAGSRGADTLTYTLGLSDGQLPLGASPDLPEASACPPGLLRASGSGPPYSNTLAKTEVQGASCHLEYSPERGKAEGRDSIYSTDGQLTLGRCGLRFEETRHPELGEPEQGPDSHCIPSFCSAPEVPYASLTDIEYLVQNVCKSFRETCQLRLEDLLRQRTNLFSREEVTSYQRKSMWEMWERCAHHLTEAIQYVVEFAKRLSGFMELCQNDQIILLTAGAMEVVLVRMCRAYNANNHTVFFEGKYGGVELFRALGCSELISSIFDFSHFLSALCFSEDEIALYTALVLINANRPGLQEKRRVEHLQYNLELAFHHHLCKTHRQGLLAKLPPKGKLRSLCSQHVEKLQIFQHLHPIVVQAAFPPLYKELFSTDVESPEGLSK
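Stably transfected Drosophila Schneider cells are the test system, with ROR gamma fused to Gal4 and luciferase under UAS control; luminescence is read after 20 hr of 700 uM copper sulfate induction at ambient temperature.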
B2AR arrestin – qHTS assay of beta-arrestin-biased ligands of beta2-adrenergic receptor; beta-arrestin recruitment to beta2AR, cell-based reporter; Beta-2 adrenergic receptor (Homo sapiens), P07550; actives 0.02% (n = 330,000); Potency, µM (top dose mostly 46.1 µM), inactives show at the highest dose activation, usual class: activators;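 further: 0% = DMSO controls and full agonism = EC100 isoproterenol or metaproterenol; nearly all actives have a fitted effect of over 65% in size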
NPSR antag – qHTS Assay for Antagonists of the Neuropeptide S Receptor: cAMP Signal Transduction | Potency, µM (highest dose often 38.3 µM), for inactives: top-dose activity change, negative = inhibition, most hits filed as inhibitors | AID 1461, 2008 | Q6W5P4 | CHO-NPSR cells, cAMP TR-FRET, antagonist mode | actives 1% (n = 220,000); further: nearly all actives have a fitted effect of over 50% in size
The depositor's hits bear a star; ? = inconclusive; · = no result given; [ ] = remark or other dose. An excerpt weighted towards active compounds, which were near 5.7% of everything screened. The call rests on the fitted dose curve; in most records, active means well fitted curve in the direction sought with a large enough effect; inconclusive means small, poorly fitted or top-dose-only effect, or another doubt; inactive means no such curve, though single readings can be large; an effect the other way counts as inactive or inconclusive. Unless noted, on the % scale 0 is the no-effect control and ±100 the full control effect; potency means the concentration at half of the fitted maximal effect.

SMILES | Gal4-VP16 FLuc | RORgamma inh | B2AR arrestin | NPSR antag
Cc1nc2c(=O)n(C)c(=O)n(C)c2nc1Cl | 7.1µM* | ? | 0% | -31%
O=c1[nH]c(=S)[nH]c2nc(-c3cccs3)cc(C(F)(F)F)c12 | -12% | 11µM* | 0% | ·
CCOC(=O)N1N=C(c2ccccc2)CC1(O)C(F)(F)F (stereo not given) | 2% | -15% | 0% | 6%[46.1 µM]
CCC1=NN(C(=O)COc2ccccc2C)C(O)(c2ccncc2)C1 (stereo not given) | ? | 4µM* | 0% | -28%
O=C(CN1C(=O)C2CC=CCC2C1=O)Nc1ccc(F)cc1F (stereo not given) | · | · | 0% | ·
Cn1c(-c2ccccc2)cnc1SCC(=O)N1CCCCC1 | 8.9µM* | 5µM* | 0% | 1%[46.1 µM]
CCOC(=S)SCC(=O)Nc1nc(-c2ccccc2)cs1 | ? | ? | 0% | -6%
CC(=O)Nc1ccccc1NC(=O)C/C(C)=N/NC(=O)C1CCCCC1 | 4% | -16% | -1% | ·
CCCCN(C)S(=O)(=O)c1ccc(C(=O)Nc2nnc(CSC)o2)cc1 | 1.1µM* | 0.79µM* | 0% | -8%[46.1 µM]
COc1cccc(Nc2nc(-c3sc(NC(=O)CC(C)C)nc3C)cs2)c1 | 18µM* | ? | 0% | -13%[46.1 µM]
CCC1=NN2C(=N)/C(=C\c3cccn3-c3ccc(Br)cc3)C(=O)N=C2S1 | -13% | 0% | 0% | -44%
Cc1cccc(NC(=S)N/N=C/c2cccc(O)c2)c1C | 14µM* | 4.5µM* | 0% | 6%
COc1ccc(C(=O)N2CCCC(N3CCN(c4ccccc4F)CC3)C2)c(OC)n1 (stereo not given) | -10% | 15% | 0% | ·
Cc1nc2nc(SCC(N)=O)[nH]c2cc1Br | -5% | -12% | 0% | -11%[46.1 µM]
O=C(/C=C/c1ccc(Cl)cc1)NC(=S)Nc1ccc(CN2CCOCC2)cc1 | 6.3µM* | 4µM* | -1% | 16%
S=C(NCc1ccccn1)Nc1ccc(Cl)cc1 | ? | 7.9µM* | 0% | -11%[46.1 µM]
O=C(COc1ccccc1)Nc1nnc(-c2ccc(Cl)cc2)o1 | 5.6µM* | 7.1µM* | 0% | ·
COc1ccc(O)c(C(=O)CC(=O)c2ccc(F)cc2)c1 | ? | ? | 0% | -19%[46.1 µM]
CC(=O)O[C@H]1C(=O)[C@@]2(C)C([C@H](OC(=O)c3ccccc3)[C@]3(O)C[C@H](OC(=O)[C@H](O)[C@@H](NC(=O)c4ccccc4)c4ccccc4)C(C)=C1C3(C)C)[C@]1(OC(C)=O)CO[C@@H]1C[C@H]2O (stereo not given in full) | 20µM* | ? | -1% | ·
COc1ccc(NC(=O)COC(=O)C(CC(C)C)N2C(=O)C3CC=CCC3C2=O)cc1Cl (stereo not given) | 22µM* | -3% | -2% | -12%
CCOC(=O)N1CCN(C(=O)CSc2cc(C)nc3c(-c4ccccc4OC)c(C)nn23)CC1 | 13µM* | 20µM* | 0% | -17%[46.1 µM]
CCOC(=O)C1CCCN(C(=O)CCc2nc3sc4c(c3c(=O)[nH]2)CCCC4)C1 (stereo not given) | · | · | -1% | ·
Cc1ccc(/C(N)=N/OC(=O)c2ccc(C)cc2Cl)cc1 | 10µM* | 4.5µM* | 0% | 10%
CC(=O)c1cccc(NC(=S)NC(=O)CC(C)(C)C)c1 | ? | 13µM* | 1% | -8%[46.1 µM]
CC(Sc1nnc(-c2ccncc2)n1C)C(=O)Nc1nccs1 (stereo not given) | -5% | -28% | 0% | ·
SMILES | Gal4-VP16 FLuc | RORgamma inh | B2AR arrestin | NPSR antag
CC(=O)c1sc(Nc2nc3cc4c(cc3s2)OCO4)nc1C | -13% | 5µM* | 0% | -21%
COCCCNC(=S)N/N=C/c1ccccc1O | 3.5µM* | 0.56µM* | ? | -7%
CCOC(=O)CSc1nc2c(sc3ccc([N+](=O)[O-])cc32)c(=O)n1Cc1ccco1 | 5.6µM* | 8.9µM* | 0% | -11%
O=C(NCC(c1ccco1)N1CCCC1)c1cn(-c2ccccc2)nc1-c1ccc(F)cc1 (stereo not given) | · | · | -1% | ·
CC1=C(C(=O)Nc2ccccc2C(F)(F)F)C(c2ccc(C)s2)NC(=S)N1 (stereo not given) | -9% | ? | -1% | -22%
Cc1ccccc1C(=O)N/N=C/c1ccc([N+](=O)[O-])s1 | 2µM* | 1.8µM* | 0% | 9%[46.1 µM]
CCCCNC(=S)N/N=C/C1=CCC2CC1C2(C)C (stereo not given) | 0.89µM* | 1.1µM* | 0% | -39%
CC(C)(O)c1[nH]c2cc(F)ccc2c1C(C)(C)O | 7% | 7% | -1% | ·
CCN=C1SC(CC(N)=O)C(=O)N1CC (stereo not given) | 8% | 7% | 0% | -4%
COC(=O)[C@@H]1OC(c2ccccc2)O[C@H]1C(=O)OC | -1% | 3% | · | ·
CC(C)C(=O)NC(=S)Nc1ccccc1N1CCN(C(=O)c2ccc(Cl)cc2)CC1 | 5µM* | 5.6µM* | 0% | ?
Cc1[nH]c(C)c(S(=O)(=O)Nc2cccc(Cl)c2C)c1C(=O)N1CCCCC1 | -3% | -1% | 0% | ·
COc1ccc(C(=O)Nc2nnc(SCC(=O)NC3CCCC3)s2)c(OC)c1 | ? | 3.2µM* | -1% | ·
Cc1ccc(Oc2ccc(OCC(=O)Nc3ccncc3)cc2)cc1 | · | · | 0% | ·
O=C1CN(C(=O)c2cccc([N+](=O)[O-])c2)CC(=O)N1 | 2% | 2% | -1% | ·
CCn1c(O)c(N=NC(=S)NCC2CCCO2)c2ccccc21 (stereo not given) | 1.8µM* | 0.28µM* | ? | 7.9µM*
Cc1ccc(C2=NC3(CCCCCC3)NC2=S)cc1 | 2.2µM* | 1.4µM* | 0% | 10%
CC(C)CCC[C@@H](C)[C@@H]1CC[C@H]2C3=CC=C4CC(O)CC[C@]4(C)[C@H]3CC[C@@]21C (stereo not given in full) | ? | -29% | · | ·
Cc1ccsc1/C=N/Nc1cccc(C(=O)O)c1 | ? | ? | 0% | -35%
Cc1ccsc1C1C=C(c2cccc(Br)c2)Nc2ncnn21 (stereo not given) | ? | 7.9µM* | -1% | -18%[46.1 µM]
O=C1N/C(=N\N=C\c2cccs2)SC1Cc1cccc(Cl)c1 (stereo not given) | 0.71µM* | 0.5µM* | 3% | -21%
CCCCN(Cc1ccco1)C(=O)C1CCCN(c2ncnc3c2nc2n3CCCCC2)C1 (stereo not given) | -18% | 29% | 4% | ·
COc1cccc(-c2nc(NCc3cccs3)c3ccccc3n2)c1 | 10% | 57% | · | ·
Cc1nc(-c2ccccn2)nc(SCC(=O)c2ccc(F)cc2)c1Cl | ? | 3.5µM* | 0% | -38%
Cc1ccc([N+](=O)[O-])cc1NC(=S)NCCc1ccccc1 | ? | 13µM* | 0% | ·
COc1cccc(NC(=S)N2CCN(Cc3ccccc3)CC2)c1 | 20µM* | ? | 0% | 15%
Cc1ccsc1-c1nc(CN2CCCC2c2ccc(F)cc2)c(C)o1 (stereo not given) | -5% | 10µM* | 0% | 38%
Cc1cccc2c(-c3ccccc3)cc(=O)[nH]c12 | -7% | 10% | 0% | 0%[46.1 µM]
COc1ccc(NC(=S)NC(=O)c2ccccc2Cl)cc1 | ? | 6.3µM* | 8% | -3%
O=[N+]([O-])c1ccc(N=NN(CCO)CCO)cc1 | -12% | 9% | 0% | 11%
